These results are taken from the supplement of paper PMC6522484.

The structures appear in SMILES notation. ± gives the standard deviation of the averaged measurements.

This assay deals with SW480. In words: TCF/Wnt firefly luciferase reporter signal relative to plate median (fraction of plate median); higher = higher Wnt reporter signal. To be noted: 5 µM; treatment time 24 h; reporter: 7TFP. In short, it runs like this:
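For this screen, colorectal cancer cell lines carrying stable lentiviral TCF/Wnt firefly luciferase reporters, either 7TFP or TCF4/Wnt, were seeded into 384-well plates. A day's wait of 24 h preceded addition of library compounds at a final 5 µM, which stayed on the cells for 24 h. Firefly luciferase or CellTiterGlo luminescence, read on parallel plates, was normalised to the plate median per well, and the reported value is the mean of two independent replicates.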
In general terms: In a reporter assay the amount or activity of a reporter protein is the signal.
On to `Clc1ccc(CSC(Cn2ccnc2)c2ccc(Cl)cc2Cl)cc1` (centres undefined), for which the “TCF/Wnt firefly luciferase reporter signal” value worked out at 0.952 ± 0.036.

Consider `CC(=O)S[C@@H]1CC2=CC(=O)CC[C@]2(C)[C@H]2CC[C@@]3(C)[C@@H](CC[C@@]34CCC(=O)O4)[C@H]12`, for which the “TCF/Wnt firefly luciferase reporter signal” value came out at 0.955 ± 0.016. For the compound `CC[C@H](C)[C@@H]1NC(=O)[C@H](C)NC1=O` [Cyclo(alanylisoleucyl)], the “TCF/Wnt firefly luciferase reporter signal” value came to 0.992 ± 0.15. As to `O=C1NCC(=O)N2CCCC12` (centres undefined) [Cyclo(glycylprolyl)], the “TCF/Wnt firefly luciferase reporter signal” value was 0.978 ± 0.073. `O=c1cc(-c2ccccc2)oc2cc(O)cc(O)c12`: the “TCF/Wnt firefly luciferase reporter signal” value came to 1.09 ± 0.064. Then `CCOC(=O)[C@H](CCc1ccccc1)N[C@@H](C)C(=O)N1CCC[C@H]1C(=O)O`, with 0.994 ± 0.023; and `Cc1oc(C(C)O)c2c1C(=O)c1c(O)cccc1C2=O` (centres undefined) [Bhimamycin A], with 1.07 ± 0.042. To `CC(C)NCC(O)c1ccc2ccccc2c1` (centres undefined) belongs 1 ± 0.069. Then `O=C1NS(=O)(=O)c2ccccc21`, with 0.96 ± 0.14; and `OC[C@H]1O[C@@H](Oc2ccc(O)cc2)[C@H](O)[C@@H](O)[C@@H]1O`, with 0.975 ± 0.033; and `Cc1ccc2c(c1)CC[C@H]1CC(=O)CC[C@]21C`, with 0.957 ± 0.0028.

With `N[C@@H]1CONC1=O`, the “TCF/Wnt firefly luciferase reporter signal” value came to 0.969 ± 0.21. Then `COc1cc(-c2oc3cc(O)ccc3c(=O)c2O)ccc1O`, with 1.07 ± 0.035; and `Nc1ccc(C(=O)O)cc1`, with 0.965 ± 0.12. Consider `COc1cc(OC)cc(OC)c1`, for which the “TCF/Wnt firefly luciferase reporter signal” value was found to be 1.1 ± 0.11. Then `CCN(CC)C(=O)c1cccc(C)c1`, with 0.923 ± 0.061; and `O=C1NC(Cc2ccc(O)cc2)C(=O)N2CCCC12` (centres undefined) [cyclo(prolyltyrosyl)], with 0.887 ± 0.05. Take `CC1(C)S[C@@H]2[C@H](NC(=O)[C@H](C(=O)O)c3ccsc3)C(=O)N2[C@H]1C(=O)O`: the “TCF/Wnt firefly luciferase reporter signal” value was found to be 1.075 ± 0.0071. To `CN[C@H]1CC[C@@H](c2ccc(Cl)c(Cl)c2)c2ccccc21` belongs 0.675 ± 0.15.
